Drawing on PubChem BioAssay (NCI), this text covers growth inhibition for 27 compounds.

Each structure is given as a SMILES string. Compounds without any hit were thinned out: in the full panel of roughly 79,000, 15% have a hit. Values without a mark were called inactive. The source made the active and inactive calls. Cut-off read from the data, not from the text of the source: active = growth inhibition above about 70%; inactive = the rest.

This experiment in a line: NCI Yeast Anticancer Drug Screen. Data for the sgs1 mgt1 strain (AID 161).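 Note: 0% = growth of cultures given vehicle only.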 Conditions: S. cerevisiae sgs1 mgt1 strain, at 5.0 µM (retest, dose inferred, filed as 0.5), active compounds read high. A digest of the protocol:
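Inhibition of yeast growth, normalised to vehicle-treated controls, is reported for a strain bearing genetic alterations in DNA damage repair.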
For the compound `CC(=O)Nc1ccc2c(c1)C(S)c1ccccc1-2` (configuration not stated), the growth inhibition is 2%.
As to `CCN1CC(=O)N(C)C1=S`, the growth inhibition is 8%.
In the case of `[O-][n+]1c(-c2ccccc2)c(Cl)c(-c2ccccc2)n1O`, the growth inhibition is 4%.
`CCCCCCCCCCCCCCCCN(C)c1ccc(S(=O)(=O)O)cc1[N+](=O)[O-]`: the growth inhibition was 50%.
For `Cc1ccc2c(c1)-c1c(c3c(c4c1-c1cc(C)ccc1CC4)C(=O)OC3=O)CC2`, the growth inhibition was 2%.
The same measure for `C[N+](C)(CCO)Cc1ccccc1`: -5%.
`CCOC(=O)C(C)(C)Oc1ccc2c(=O)cc(-c3ccccc3)oc2c1`: the growth inhibition is -43%.
For the compound `CS(=O)c1cc(=O)c2ccccc2s1` (configuration not stated), the growth inhibition was 19%.
For the compound `COC(=O)c1c[nH]c2ccc(Br)cc12`, the growth inhibition was -1%.
As to `CCCCN1C(=O)C(=O)N(c2ccccc2)C1=O`, the growth inhibition is -14%.
For the compound `Cc1cc(N)c2cc(OCCOc3ccc4nc(C)cc(N)c4c3)ccc2n1`, the growth inhibition is 77% (active).
As to `Cc1c2c(c(C)c3c4c(oc13)CCCC4)C=NCC2`, the growth inhibition is -7%.
The same measure for `CCCC(c1ccc(O)cc1)c1ccc(O)cc1`: -1%; for `CC(C)=NNc1ncnc2nc[nH]c12`: -4%; for `Clc1ccc(C2=Nc3ccccc3SC(c3ccc(Cl)c(Cl)c3)C2)c(Cl)c1` (configuration not stated): 1%.
Regarding `N#Cc1c(Cl)nsc1-c1ccc([N+](=O)[O-])cc1`, the growth inhibition was 1%.
Consider `C=CCSc1nc2ccccc2c(=O)n1Cc1ccco1`, for which the growth inhibition was 33%.
For `COC(=O)CSc1nc2[nH]c(SC)c(C(N)=O)c2c(=O)n1-c1ccccc1` the value was 3%; for `Cc1cc2oc3c(ccc(=O)n3C)c(=O)c2c(C)c1Cl`, 22%.
For `CC(=O)SC1C(=O)N(C)C(SC(C)=O)C(=O)N1C` (configuration not stated) the value was 0%; for `CCCCCCCCCCCCCCCCOCC(Cl)COP(=O)(O)OP(=O)(O)OCC1OC(n2cc(C)c(=O)[nH]c2=O)CC1O` (configuration not stated), 90% (active).
Consider `CCCCCCCCCCNC(=O)CBr`, for which the growth inhibition was -3%.
`O=Cc1c(Cn2ccnc2)c2cc([N+](=O)[O-])ccc2n1Cc1ccccc1`: the growth inhibition was 6%.
The same measure for `C=C(C)C1CC2=C(O1)C(=O)c1ccccc1C2=O` (configuration not stated): 7%; for `CC(C)C1=CC2=CCC3C(C)(C(=O)O)CCCC3(C)C2CC1` (configuration not stated) (tested in a mixture with another compound): -13%.
For `ClCC1CSC2(CCCCC2)O1` (configuration not stated), the growth inhibition was 7%.
The same measure for `Oc1cccc2ccc(SSc3ccc4cccc(O)c4n3)nc12`: 94% (active).
